# Data from PubChem BioAssay (EPA / NIEHS).
# “And” between values parts separate entries of the source, which are not always exact repeats. Identical values can stand only once. Records with an inconclusive call do not appear. The source holds several records for some structures; these can differ, active in one and inactive in another. The source made the active and inactive calls. Rule for the calls, unless noted: active = hit-call score of the fitted dose curve at least 0.9, where 1 is the maximum; inactive = score below 0.9.
# What was measured:
# [1] = molecular target: Estrogen-related receptor gamma (Homo sapiens) (UniProt P62508); assay: ATG_ERRg_TRANS: Attagene TRANS-FACTORIAL HepG2 Assay for human Estrogen-Related Receptor gamma (ERRg) (AID 2282977; active = hit-call score of the fitted dose curve at least 0.9, where 1 is the maximum;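 note: hits increase reporter signal over DMSO so potencies reflect activators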); conditions: HepG2 Attagene TRANS reporter, ERRg transactivation
# How it was run: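 Exogenous NR-Gal4 chimera activity was assessed in HepG2 cells bearing transfected GAL4-UAS reporters. After 24 h dosing, total RNA underwent RT-PCR, fluorescent primer extension and HpaI digestion before capillary electrophoresis, with gain of signal scored against DMSO.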
# [2] = molecular target: Bile acid receptor (Homo sapiens) (UniProt Q96RI1); assay: ATG_FXR_TRANS: Attagene TRANS-FACTORIAL HepG2 Assay for Farnesoid X Receptor (FXR) (AID 2282979; active = hit-call score of the fitted dose curve at least 0.9, where 1 is the maximum;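 note: hits raise reporter mRNA above DMSO so AC50 marks FXR activation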); conditions: HepG2 Attagene TRANS FXR-GAL4 reporter transcription
# How it was run: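 HepG2 cells transiently transfected with reporter constructs in which a chimeric FXR-GAL4 protein drives a GAL4-UAS reporter; 24 h compound exposure. Reporter mRNA measured by RT-PCR, FAM labelling, HpaI digestion and capillary electrophoresis; gain-of-signal versus DMSO.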
# [3] = molecular target: Transcriptional activator Myb (Homo sapiens) (UniProt P10242); assay: ATG_Myb_CIS: Attagene CIS-FACTORIAL HepG2 Assay for human Myeloblastosis (Myb) Proto-Oncogene Transcription Factor (AID 2282986); conditions: HepG2 Attagene CIS-FACTORIAL Myb reporter transcription; actives raise or lower the signal
# How it was run: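 Multiplexed cis-reporter system in HepG2: transient transfection, 24 h treatment, mRNA readout by RT-PCR and capillary electrophoresis. Both increases and decreases are scored versus DMSO negative control.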
# [4] = molecular target: Nuclear respiratory factor 1 (Homo sapiens) (UniProt Q16656); assay: ATG_NRF1_CIS: Attagene CIS-FACTORIAL HepG2 Assay for human Nuclear Respiratory Factor 1 (NRF1) Orphan Gene (AID 2282987); conditions: HepG2 NRF1 cis-element reporter, Attagene multiplex; actives raise or lower the signal
# How it was run: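 Endogenous factor activity was captured via cis-element-driven reporter transcripts in HepG2 cells. Following 24 h chemical treatment, transcripts were quantified by RT-PCR and capillary electrophoresis.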
# [5] = molecular target: Myc proto-oncogene protein (Homo sapiens) (UniProt P01106); assay: ATG_Myc_CIS: Attagene CIS-FACTORIAL HepG2 Assay for human Myelocytomatosis (Myc) Proto-Oncogene Transcription Factor (AID 2282990); conditions: HepG2, Attagene cis-reporter transcription factor activity; actives raise or lower the signal
# How it was run: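 Multiplexed cis-reporter transcription in HepG2 cells after 24 h chemical treatment. Reporter mRNA measured by RT-PCR and capillary electrophoresis fluorescence; activity fitted bidirectionally against DMSO control.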
# [6] = ATG_NF_kB_CIS: Attagene CIS-FACTORIAL HepG2 Assay for human Nuclear Factor Kappa B (NF-kB) (AID 2282991); conditions: HepG2 Attagene cis-factorial NF-kB reporter mRNA; actives raise or lower the signal
# How it was run: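 After 24 h compound incubation, transfected HepG2 cells yield total RNA; reporter cDNA is PCR-amplified, end-labelled with 6-FAM, HpaI-digested and analysed on a genetic analyser. Endogenous factor activity, DMSO-referenced bidirectional fit.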
# [7] = ATG_NRF2_ARE_CIS: Attagene CIS-FACTORIAL HepG2 Assay for human Nuclear Factor Erythroid 2 Related Factor 2 (NFR2) response to Antioxidant Response Elements (ARE) (AID 2282992); conditions: HepG2 Attagene ARE/NRF2 reporter, transcription factor activity; actives raise or lower the signal
# How it was run: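 Endogenous transcription factor activity read out as reporter transcript levels (RT-PCR plus capillary electrophoresis, fluorescence) in transiently transfected HepG2 cells. Measured at 24 h after dosing; gain or loss of signal fitted versus DMSO.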
# [8] = ATG_Oct_MLP_CIS: Attagene CIS-FACTORIAL HepG2 Assay for human Octamer-Binding Transcription Factor (Oct) (AID 2282993); conditions: HepG2 Attagene cis-factorial Oct reporter, mRNA; actives raise or lower the signal
# How it was run: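 Using HepG2 cells bearing transfected cis-reporter constructs, mRNA induction was read after 24 h by fluorescent RT-PCR and capillary electrophoresis, with DMSO defining baseline for gain- or loss-of-signal fits.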
# [9] = molecular target: Glucocorticoid receptor (Homo sapiens) (UniProt P04150); assay: ATG_GR_TRANS: Attagene TRANS-FACTORIAL HepG2 Assay for human Glucocorticoid Receptor (GR) (AID 2282978; active = hit-call score of the fitted dose curve at least 0.9, where 1 is the maximum;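 note: activators score as hits since higher reporter transcript over DMSO is fitted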); conditions: HepG2 Attagene TRANS GR reporter, mRNA transcription
# How it was run: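 HepG2 transient transfection, multiple reporter units, GAL4-UAS under NR-GAL4 chimera control. 24 h treatment. Reporter mRNA by RT-PCR/CE fluorescence, DMSO as negative control.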
# [10] = molecular target: Oxysterols receptor LXR-beta (Homo sapiens) (UniProt P55055); assay: ATG_LXRb_TRANS: Attagene TRANS-FACTORIAL HepG2 Assay for human Liver X Receptor beta (LXRb) (AID 2282981; active = hit-call score of the fitted dose curve at least 0.9, where 1 is the maximum); conditions: HepG2 Attagene TRANS GAL4-LXRb reporter, mRNA
# How it was run: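 Liver-derived HepG2 cells transfected with Gal4-responsive reporters were dosed for 24 h. Activation was scored as rise in reporter mRNA, by RT-PCR and capillary electrophoresis, above DMSO baseline.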
# [11] = ATG_M_06_TRANS: Attagene TRANS-FACTORIAL HepG2 Assay for M06 Transcription Factor (Internal Marker) (AID 2282983; active = hit-call score of the fitted dose curve at least 0.9, where 1 is the maximum); conditions: HepG2 Attagene TRANS M06 internal marker reporter
# How it was run: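 In this multiplexed HepG2 system, compounds are incubated 24 h with cells carrying GAL4-UAS reporter units. Reporter RNA is amplified and resolved by capillary electrophoresis, and induction is scored against DMSO.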
# [12] = molecular target: Nuclear receptor subfamily 4 group A member 2 (Homo sapiens) (UniProt P43354); assay: ATG_NURR1_TRANS: Attagene TRANS-FACTORIAL HepG2 Assay for human Nuclear Receptor Related Protein 1 (NURR1) (AID 2282985; active = hit-call score of the fitted dose curve at least 0.9, where 1 is the maximum); conditions: HepG2 Attagene TRANS reporter, mRNA readout
# How it was run: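 Chimeric NR-Gal4 proteins were expressed in human HepG2 cells bearing GAL4-UAS reporter units, and induced reporter mRNA was quantified 24 h post-dosing by RT-PCR and capillary electrophoresis.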
# [13] = ATG_NFI_CIS: Attagene CIS-FACTORIAL HepG2 Assay for human Nuclear Factor I (NFI) (AID 2282989); conditions: HepG2 cis-regulatory reporter, NFI response element transcription; actives raise or lower the signal
# How it was run: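 Transfected HepG2 liver cells, exposed 24 h, supplied total RNA for oligo(dT) reverse transcription and reporter-specific PCR. Labelled, HpaI-cut fragments were sized by capillary electrophoresis; DMSO set the baseline for bidirectional fitting.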
# [14] = BSK_3C_TissueFactor: BioMAP Diversity Plus: 3C Assay for Tissue Factor Biomarker Activity (AID 2282997); conditions: BioMAP 3C HUVEC, tissue factor biomarker readout; actives raise or lower the signal
# How it was run: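 Readout: Tissue Factor ELISA. Cells: human primary umbilical vein endothelium. Time: 24 h after dosing. Analysis: bidirectional fit, DMSO baseline.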
# [15] = BSK_3C_uPAR: BioMAP Diversity Plus: 3C Assay for Urokinase-type plasminogen activator receptor (uPAR) Biomarker Activity (AID 2282998); conditions: BioMAP 3C HUVEC, uPAR biomarker ELISA; actives raise or lower the signal
# How it was run: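 In this endothelial cell-based assay, human umbilical vein primary cells were treated with chemicals and harvested at 24 h. uPAR was quantified using ELISA, with gains or losses fitted relative to DMSO controls.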
# [16] = molecular target: Hepatocyte nuclear factor 4-alpha (Homo sapiens) (UniProt P41235); assay: ATG_HNF4a_TRANS: Attagene TRANS-FACTORIAL HepG2 Assay for human Hepatocyte Nuclear Factor 4 alpha (HNF4a) (AID 2282982; active = hit-call score of the fitted dose curve at least 0.9, where 1 is the maximum); conditions: HepG2 HNF4a transactivation reporter, mRNA readout
# How it was run: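 Using HepG2 liver cells transfected with GAL4-UAS reporter units, chemical-induced mRNA increases were assessed after 24 hours. Fluorescent RT-PCR fragments were separated by capillary electrophoresis and compared with DMSO negative controls.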
# [17] = ATG_M_32_TRANS: Attagene TRANS-FACTORIAL HepG2 Assay for M32 Transcription Factor (Internal Marker) (AID 2282984; active = hit-call score of the fitted dose curve at least 0.9, where 1 is the maximum;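 note: transcript level of a background control reporter unit measured by RT-PCR and capillary electrophoresis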); conditions: HepG2 Attagene TRANS M32 internal marker reporter
# How it was run: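 Fluorescence-detected mRNA induction, HepG2 liver cells, 24 h after dosing. Multiple GAL4-UAS reporter units introduced by transient transfection; background-control endpoint analysed for gain of signal against DMSO.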
# [18] = molecular target: Cellular tumor antigen p53 (Homo sapiens) (UniProt P04637); assay: ATG_p53_CIS: Attagene CIS-FACTORIAL HepG2 Assay for human p53 Transcription Factor (AID 2282994); conditions: HepG2 p53 cis-element reporter, Attagene mRNA; actives raise or lower the signal
# How it was run: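 Endogenous p53 activity read in transiently transfected HepG2 from a cis-element-driven reporter transcript after 24 h exposure. RNA reverse-transcribed, PCR-amplified, fluorescently labelled and sized by capillary electrophoresis; gain or loss fitted against DMSO baseline.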
# [19] = molecular target: Oxysterols receptor LXR-alpha (Homo sapiens) (UniProt Q13133); assay: ATG_LXRa_TRANS: Attagene TRANS-FACTORIAL HepG2 Assay for human Liver X Receptor alpha (LXRa) (AID 2282980; active = hit-call score of the fitted dose curve at least 0.9, where 1 is the maximum); conditions: HepG2 Attagene TRANS reporter, LXRa transactivation
# How it was run: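 HepG2 cells were transiently transfected with multiplexed reporter units driven by chimeric LXRa–GAL4 fusion proteins, then dosed for 24 h. Reporter mRNA was quantified by RT-PCR, fluorescent labelling and capillary electrophoresis; gain of signal fitted against DMSO baseline.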
# Myc proto-oncogene protein (Homo sapiens), sequence (P01106 whole entry, looked up): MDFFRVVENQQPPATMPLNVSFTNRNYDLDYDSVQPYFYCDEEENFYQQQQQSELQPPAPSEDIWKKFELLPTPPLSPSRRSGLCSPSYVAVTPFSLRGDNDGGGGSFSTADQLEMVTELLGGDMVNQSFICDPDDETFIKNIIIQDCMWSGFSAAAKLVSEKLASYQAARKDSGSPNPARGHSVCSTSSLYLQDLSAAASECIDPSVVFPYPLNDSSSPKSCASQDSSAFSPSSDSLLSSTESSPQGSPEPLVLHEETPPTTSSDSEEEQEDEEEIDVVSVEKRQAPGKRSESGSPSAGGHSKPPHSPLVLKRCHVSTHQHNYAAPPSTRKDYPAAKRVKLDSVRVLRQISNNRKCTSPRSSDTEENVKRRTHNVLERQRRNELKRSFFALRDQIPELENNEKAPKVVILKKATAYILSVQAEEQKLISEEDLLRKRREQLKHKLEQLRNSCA
# Estrogen-related receptor gamma (Homo sapiens), sequence (P62508 whole entry, looked up, the tested form may be a part): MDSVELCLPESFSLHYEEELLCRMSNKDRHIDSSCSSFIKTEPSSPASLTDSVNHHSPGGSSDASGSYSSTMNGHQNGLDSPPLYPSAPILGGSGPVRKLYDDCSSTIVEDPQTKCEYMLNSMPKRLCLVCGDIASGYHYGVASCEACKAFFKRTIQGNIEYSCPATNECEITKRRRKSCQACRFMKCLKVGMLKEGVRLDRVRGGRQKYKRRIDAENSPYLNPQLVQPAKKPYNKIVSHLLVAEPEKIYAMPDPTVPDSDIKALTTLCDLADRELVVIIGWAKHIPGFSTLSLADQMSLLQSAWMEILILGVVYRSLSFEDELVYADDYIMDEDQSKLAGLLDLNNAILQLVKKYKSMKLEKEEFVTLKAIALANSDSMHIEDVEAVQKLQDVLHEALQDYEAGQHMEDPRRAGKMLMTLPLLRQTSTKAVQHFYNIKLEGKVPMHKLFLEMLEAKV
# Bile acid receptor (Homo sapiens), sequence (Q96RI1 whole entry, looked up, the tested form may be a part): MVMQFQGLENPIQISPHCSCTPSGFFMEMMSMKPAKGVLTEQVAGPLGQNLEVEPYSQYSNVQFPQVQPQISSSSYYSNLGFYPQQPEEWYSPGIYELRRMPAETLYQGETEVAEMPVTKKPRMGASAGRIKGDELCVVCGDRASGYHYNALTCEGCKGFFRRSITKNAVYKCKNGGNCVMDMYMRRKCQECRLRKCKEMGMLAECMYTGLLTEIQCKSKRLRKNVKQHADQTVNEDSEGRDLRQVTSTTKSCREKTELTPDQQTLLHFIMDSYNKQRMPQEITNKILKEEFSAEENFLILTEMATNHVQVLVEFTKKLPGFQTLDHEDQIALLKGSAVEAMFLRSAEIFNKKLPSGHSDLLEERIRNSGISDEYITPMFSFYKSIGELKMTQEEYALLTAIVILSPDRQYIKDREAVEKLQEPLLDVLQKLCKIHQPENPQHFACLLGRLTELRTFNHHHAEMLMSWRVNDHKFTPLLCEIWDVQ
# Oxysterols receptor LXR-beta (Homo sapiens), sequence (P55055 whole entry, looked up, the tested form may be a part): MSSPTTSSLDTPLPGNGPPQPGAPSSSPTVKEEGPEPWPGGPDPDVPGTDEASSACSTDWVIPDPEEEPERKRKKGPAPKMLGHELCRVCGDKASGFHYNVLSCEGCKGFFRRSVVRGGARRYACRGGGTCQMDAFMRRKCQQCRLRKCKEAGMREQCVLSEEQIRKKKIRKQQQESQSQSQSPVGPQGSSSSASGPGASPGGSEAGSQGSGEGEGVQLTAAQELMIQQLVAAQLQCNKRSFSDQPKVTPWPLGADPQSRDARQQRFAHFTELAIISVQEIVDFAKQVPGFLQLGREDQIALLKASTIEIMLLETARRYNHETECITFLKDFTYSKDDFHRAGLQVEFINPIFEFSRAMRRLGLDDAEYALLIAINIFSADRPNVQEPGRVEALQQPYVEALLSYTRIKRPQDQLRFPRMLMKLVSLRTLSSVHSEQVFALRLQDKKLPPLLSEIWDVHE
# Nuclear respiratory factor 1 (Homo sapiens), sequence (Q16656 whole entry, looked up): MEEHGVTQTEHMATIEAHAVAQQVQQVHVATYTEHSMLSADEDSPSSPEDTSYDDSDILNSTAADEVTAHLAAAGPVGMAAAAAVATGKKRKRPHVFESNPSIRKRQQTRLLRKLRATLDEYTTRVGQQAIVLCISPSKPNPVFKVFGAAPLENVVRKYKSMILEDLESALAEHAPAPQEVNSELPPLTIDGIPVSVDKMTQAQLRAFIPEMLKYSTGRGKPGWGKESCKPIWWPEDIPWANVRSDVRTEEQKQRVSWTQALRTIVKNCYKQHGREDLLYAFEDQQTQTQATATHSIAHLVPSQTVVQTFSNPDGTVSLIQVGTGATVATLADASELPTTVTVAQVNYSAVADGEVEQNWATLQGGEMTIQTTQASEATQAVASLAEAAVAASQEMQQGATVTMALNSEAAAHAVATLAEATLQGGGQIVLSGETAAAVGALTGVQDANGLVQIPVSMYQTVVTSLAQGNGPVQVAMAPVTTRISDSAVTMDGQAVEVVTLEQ
# Transcriptional activator Myb (Homo sapiens), sequence (P10242 whole entry, looked up): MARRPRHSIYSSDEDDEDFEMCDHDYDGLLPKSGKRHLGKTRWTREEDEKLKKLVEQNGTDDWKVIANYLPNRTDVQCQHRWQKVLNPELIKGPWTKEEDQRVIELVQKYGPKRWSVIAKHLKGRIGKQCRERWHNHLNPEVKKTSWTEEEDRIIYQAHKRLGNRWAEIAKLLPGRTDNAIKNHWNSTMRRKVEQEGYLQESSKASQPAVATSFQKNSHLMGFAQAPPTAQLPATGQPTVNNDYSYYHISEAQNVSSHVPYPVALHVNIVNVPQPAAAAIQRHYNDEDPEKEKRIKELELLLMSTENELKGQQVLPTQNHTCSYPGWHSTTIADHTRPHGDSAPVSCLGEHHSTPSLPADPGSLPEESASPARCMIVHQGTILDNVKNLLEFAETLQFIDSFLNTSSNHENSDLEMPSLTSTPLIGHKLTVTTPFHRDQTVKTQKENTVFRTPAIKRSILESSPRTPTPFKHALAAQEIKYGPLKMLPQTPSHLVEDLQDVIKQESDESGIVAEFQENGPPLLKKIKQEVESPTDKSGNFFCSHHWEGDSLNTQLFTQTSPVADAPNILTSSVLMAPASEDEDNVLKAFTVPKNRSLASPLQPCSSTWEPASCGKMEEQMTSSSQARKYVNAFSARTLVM
# Oxysterols receptor LXR-alpha (Homo sapiens), sequence (Q13133 whole entry, looked up, the tested form may be a part): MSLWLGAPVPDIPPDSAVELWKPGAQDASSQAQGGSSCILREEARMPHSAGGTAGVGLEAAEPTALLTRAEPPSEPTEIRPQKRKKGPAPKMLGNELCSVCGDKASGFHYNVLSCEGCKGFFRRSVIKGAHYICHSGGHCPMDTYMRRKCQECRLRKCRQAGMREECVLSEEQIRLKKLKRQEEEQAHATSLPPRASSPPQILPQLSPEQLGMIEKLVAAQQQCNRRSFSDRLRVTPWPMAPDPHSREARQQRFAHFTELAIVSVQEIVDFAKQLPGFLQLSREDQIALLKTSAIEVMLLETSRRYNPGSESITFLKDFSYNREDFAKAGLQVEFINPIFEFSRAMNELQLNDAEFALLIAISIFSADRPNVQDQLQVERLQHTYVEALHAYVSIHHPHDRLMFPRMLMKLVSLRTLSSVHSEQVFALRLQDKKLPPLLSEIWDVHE
# Cellular tumor antigen p53 (Homo sapiens), sequence (P04637 whole entry, looked up): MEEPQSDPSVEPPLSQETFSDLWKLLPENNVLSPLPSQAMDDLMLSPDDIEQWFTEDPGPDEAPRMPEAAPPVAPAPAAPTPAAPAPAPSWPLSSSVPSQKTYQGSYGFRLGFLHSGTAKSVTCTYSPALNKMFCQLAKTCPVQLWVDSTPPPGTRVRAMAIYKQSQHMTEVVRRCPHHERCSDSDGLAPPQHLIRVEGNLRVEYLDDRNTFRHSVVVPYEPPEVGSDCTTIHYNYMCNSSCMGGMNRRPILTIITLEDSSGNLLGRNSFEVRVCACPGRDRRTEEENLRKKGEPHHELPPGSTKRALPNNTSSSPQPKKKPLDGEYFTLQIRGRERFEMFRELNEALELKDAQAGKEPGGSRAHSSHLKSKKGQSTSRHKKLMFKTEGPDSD
# Nuclear receptor subfamily 4 group A member 2 (Homo sapiens), sequence (P43354 whole entry, looked up, the tested form may be a part): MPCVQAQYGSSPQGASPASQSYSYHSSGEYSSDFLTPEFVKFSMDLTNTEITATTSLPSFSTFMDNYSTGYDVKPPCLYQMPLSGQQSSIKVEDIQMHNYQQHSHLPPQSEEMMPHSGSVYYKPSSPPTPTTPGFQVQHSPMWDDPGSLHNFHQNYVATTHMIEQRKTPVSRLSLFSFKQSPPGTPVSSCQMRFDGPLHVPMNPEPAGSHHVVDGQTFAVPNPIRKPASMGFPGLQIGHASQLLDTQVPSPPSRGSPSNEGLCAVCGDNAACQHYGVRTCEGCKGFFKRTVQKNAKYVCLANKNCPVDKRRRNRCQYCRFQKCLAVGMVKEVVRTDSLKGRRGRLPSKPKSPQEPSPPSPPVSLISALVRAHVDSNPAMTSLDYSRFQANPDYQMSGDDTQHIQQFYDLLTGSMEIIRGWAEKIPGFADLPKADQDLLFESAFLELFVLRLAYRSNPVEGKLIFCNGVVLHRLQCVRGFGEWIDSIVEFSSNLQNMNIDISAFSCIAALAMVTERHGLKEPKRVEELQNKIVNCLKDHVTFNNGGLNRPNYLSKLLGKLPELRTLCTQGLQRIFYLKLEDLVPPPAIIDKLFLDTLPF
# Hepatocyte nuclear factor 4-alpha (Homo sapiens), sequence (P41235 whole entry, looked up, the tested form may be a part): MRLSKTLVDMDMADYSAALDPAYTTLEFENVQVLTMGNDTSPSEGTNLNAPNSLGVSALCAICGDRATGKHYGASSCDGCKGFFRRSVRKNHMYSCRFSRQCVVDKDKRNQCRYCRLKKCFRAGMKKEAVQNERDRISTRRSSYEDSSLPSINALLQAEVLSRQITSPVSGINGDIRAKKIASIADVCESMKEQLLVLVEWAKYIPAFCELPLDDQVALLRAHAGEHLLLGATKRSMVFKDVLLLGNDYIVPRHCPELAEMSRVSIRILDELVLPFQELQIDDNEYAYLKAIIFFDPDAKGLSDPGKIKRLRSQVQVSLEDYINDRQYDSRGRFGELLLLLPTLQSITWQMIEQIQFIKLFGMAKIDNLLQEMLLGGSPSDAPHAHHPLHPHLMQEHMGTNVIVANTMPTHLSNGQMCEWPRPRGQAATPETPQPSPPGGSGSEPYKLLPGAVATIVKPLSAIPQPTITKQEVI
smiles,measurement,setting,value
CCC[CH2][Sn]([Cl])([Cl])[Cl],outcome,[1],inactive
same,outcome,[2],inactive
same,outcome,[3],inactive
same,outcome,[4],inactive
same,outcome,[5],inactive
same,outcome,[6],inactive
same,AC50,[7],5.38 µM (active)
same,outcome,[8],inactive
Nc1ncc([N+](=O)[O-])s1,outcome,[1],inactive
same,outcome,[9],inactive
same,outcome,[10],inactive
same,outcome,[11],inactive
same,outcome,[12],inactive
same,outcome,[3],inactive
same,outcome,[4],inactive
same,outcome,[13],inactive
same,outcome,[5],inactive
same,outcome,[6],inactive
same,AC50,[7],73.2 µM (active)
same,outcome,[8],inactive
same,AC50,[14],12.2 µM (active)
same,outcome,[15],inactive
O=C(Nc1ccc2[nH]ccc2c1)c1cc2cc(F)ccc2n1Cc1cccc(F)c1,outcome,[1],inactive
same,outcome,[2],inactive
same,outcome,[16],inactive
same,outcome,[17],inactive
same,outcome,[12],inactive
same,outcome,[3],inactive
same,outcome,[13],inactive
same,AC50,[5],16.6 µM (active)
same,AC50,[6],7.2 µM (active)
same,AC50,[7],8.08 µM (active)
same,AC50,[8],11 µM (active)
same,outcome,[18],inactive
same,AC50,[14],8.59 µM (active)
same,AC50,[15],7.15 µM (active)
O=C(c1ccccc1)C(Cl)Cl,outcome,[1],inactive
same,outcome,[2],inactive
same,outcome,[10],inactive
same,outcome,[17],inactive
same,outcome,[12],inactive
same,outcome,[3],inactive
same,AC50,[4],24.8 µM (active)
same,outcome,[5],inactive
same,AC50,[6],25.9 µM (active)
same,outcome,[7],inactive
same,AC50,[8],25.3 µM (active)
same,outcome,[18],inactive
CC(C)OC(=O)Nc1ccccc1,outcome,[1],inactive
same,outcome,[10],inactive
same,outcome,[11],inactive
same,outcome,[17],inactive
same,outcome,[3],inactive
same,outcome,[4],inactive
same,outcome,[13],inactive
same,outcome,[5],inactive
same,outcome,[6],inactive
same,outcome,[7],inactive
same,outcome,[8],inactive
same,outcome,[18],inactive
CC(C)C1CCC(Cc2ccc(Cl)cc2)C1(O)Cn1cncn1 (stereo not drawn),outcome,[1],inactive
same,outcome,[9],inactive
same,outcome,[2],inactive
same,outcome,[19],inactive
same,outcome,[10],inactive
same,outcome,[11],inactive
same,outcome,[17],inactive
same,outcome,[3],inactive
same,outcome,[4],inactive
same,outcome,[13],inactive
same,outcome,[5],inactive
same,outcome,[6],inactive
same,AC50,[7],13.2 µM (active)
same,outcome,[8],inactive
same,AC50,[18],11 µM (active)
C[C@@H]1C[C@@H]([C@H](O)CC2CC(=O)NC(=O)C2)C(=O)[C@@H](C)C1,outcome,[1],inactive
same,outcome,[2],inactive
same,outcome,[19],inactive
same,outcome,[10],inactive
same,outcome,[11],inactive
same,outcome,[17],inactive
same,outcome,[12],inactive
same,outcome,[3],inactive
same,outcome,[13],inactive
same,outcome,[5],inactive
same,AC50,[6],17.9 µM (active) [middle of 4 runs]
same,AC50,[8],24.1 µM (active) and 25.4 µM (active)
same,outcome,[8],inactive
same,AC50,[18],1.24 µM (active) and 2.34 µM (active) and 1.67 µM (active)
same,outcome,[18],inactive
same,AC50,[14],2.05 µM (active)
same,AC50,[15],5.3 µM (active)
ClC1(Cl)C2(Cl)C3(Cl)C4(Cl)C(Cl)(Cl)C5(Cl)C3(Cl)C1(Cl)C5(Cl)C24Cl (stereo not drawn),outcome,[1],inactive
same,outcome,[2],inactive
same,outcome,[10],inactive
same,outcome,[11],inactive
same,outcome,[12],inactive
same,outcome,[3],inactive
same,outcome,[4],inactive
same,outcome,[13],inactive
same,outcome,[5],inactive
same,outcome,[8],inactive
same,outcome,[18],inactive
same,outcome,[14],inactive
same,outcome,[15],inactive
CC(=O)C=C(C)C,outcome,[1],inactive
same,outcome,[9],inactive
same,outcome,[10],inactive
same,outcome,[11],inactive
same,outcome,[17],inactive
same,outcome,[12],inactive
same,outcome,[3],inactive
same,outcome,[4],inactive
same,outcome,[13],inactive
same,outcome,[5],inactive
same,outcome,[6],inactive
same,outcome,[7],inactive
same,outcome,[8],inactive
